According to PubChem BioAssay AID624330 (Southern Research Specialized Biocontainment Screening …, 2012):
Screen size: about 340,000 compounds; about 2,100 (0.62%) were called active.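 The calls were made as follows: active = first-screen hits whose inhibition reached a set limit at any dose in the follow-up dose series; inconclusive = inhibition above the set first-screen limit but never retested; inactive = the rest.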 Only a sample is shown. Potency and affinity values are given separately.

target: Rac GTPase-activating protein 1 (Homo sapiens) (UniProt Q9H0H5); assay: blockers of MgcRacGAP-driven Rac1 GTP hydrolysis – biochemical, ADP Hunter fluorescence, primary and confirmatory, confirmation (AID 624330); conditions: MgcRacGAP-stimulated Rac1 GTP hydrolysis, at 30 µM, active compounds read high, GST-tagged Rac1 F28L mutant substrate;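 also: fluorescence reports GDP produced by GAP-driven GTP hydrolysis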
Sequence (Q9H0H5 whole entry, looked up): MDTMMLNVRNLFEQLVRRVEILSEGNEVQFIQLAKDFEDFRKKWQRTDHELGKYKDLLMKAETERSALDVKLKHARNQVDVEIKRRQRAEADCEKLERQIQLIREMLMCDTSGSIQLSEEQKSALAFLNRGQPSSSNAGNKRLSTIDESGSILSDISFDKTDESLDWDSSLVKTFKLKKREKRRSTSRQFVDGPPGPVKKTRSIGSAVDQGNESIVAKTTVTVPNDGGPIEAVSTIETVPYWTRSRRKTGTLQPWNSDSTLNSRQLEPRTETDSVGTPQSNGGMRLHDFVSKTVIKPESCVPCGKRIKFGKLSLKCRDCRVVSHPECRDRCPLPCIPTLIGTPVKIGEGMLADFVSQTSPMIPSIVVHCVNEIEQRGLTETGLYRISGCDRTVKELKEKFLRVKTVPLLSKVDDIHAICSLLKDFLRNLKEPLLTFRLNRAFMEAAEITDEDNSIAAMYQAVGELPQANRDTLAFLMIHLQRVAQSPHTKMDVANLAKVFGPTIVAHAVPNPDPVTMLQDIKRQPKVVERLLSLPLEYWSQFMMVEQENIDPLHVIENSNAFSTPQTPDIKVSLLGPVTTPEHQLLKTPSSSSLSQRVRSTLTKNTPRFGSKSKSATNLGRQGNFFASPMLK

inhibition, inactive:
O=C(CN1CCN(S(=O)(=O)c2ccccc2)CC1)Nc1ccccc1C(=O)NC1CC1 4.29%
O=C(CN1CCN(c2ccc(F)cc2)CC1)Nc1ccccc1C(=O)NCCc1ccccc1 9.18%
COc1ccc(N2CCN(C(=S)NCCc3ccccc3)CC2)cc1 5.11%
CC1CCN(CC(=O)Nc2ccccc2C(=O)NC2CC2)CC1 3.3%
O=C(NC(=S)N1CCN(c2ccccc2)CC1)c1ccco1 5.3%
O=C(NC(=S)N1CCN(c2ccc([N+](=O)[O-])cc2)CC1)c1ccco1 13.1%
S=C(NCCc1ccccc1)N1CCN(C(=S)NCCc2ccccc2)CC1 1.96%
O=C(CN1CCN(c2ccccc2)CC1)Nc1ccccc1C(=O)NCCc1ccccc1 15.8%
O=C1CN(C(=O)CNCc2ccc(Cl)cc2)c2ccccc2N1 31.7%
CCCC(C(=O)Nc1ccc(S(=O)(=O)N2CCOCC2)cc1)c1ccccc1 (stereo unspecified) 4.26%
Cc1nn(C)c(C)c1NC(=O)CN1CCC(O)(c2ccc3c(c2)OCO3)CC1 2.97%
COc1ccccc1NC(=O)c1ccc2c(c1)CCN2S(C)(=O)=O 6.1%
CC(C)NC(=S)N/N=C1\CCCc2ccccc21 3.57%
Nc1nc(NC(=O)c2ccc(F)cc2)ns1 7.21%
Cc1nc2ccc(N)cc2c(=O)n1Cc1ccc(Cl)cc1 4.23%
Nc1nc(N)c2cc(CNc3ccc(Cl)c(Cl)c3)ccc2n1 14.7%
Cc1c(C(C)C[C@H](C)O)oc(=O)c2c1Oc1c(C)c(C(C)C[C@H](C)O)oc(=O)c1C2 (stereo partly specified) 7.75%
CN1CCN(/N=C/c2ccc(N(C)c3ccccc3)cc2)CC1 27.2%
CCOc1ccccc1/C=N/N1CCN(Cc2ccccc2)CC1 -6.47%
C(=N\N1CCN(Cc2ccccc2)CC1)/c1ccccc1 8.38%
CCN(CC)c1ccc(/C=N\N2CCN(Cc3ccc(C)cc3)CC2)cc1 20.7%
CCN(CC)c1ccc(C=NN2CCCCCC2)cc1 -1.67%
CCOc1ccc(/C=N/N2CCN(Cc3ccccc3)CC2)cc1 -1.17%
CN1CCN(/N=C/c2ccc(N(c3ccccc3)c3ccccc3)cc2)CC1 15.3%
CCN(CC)c1ccc(/C=N/N2CCN(c3ccccn3)CC2)cc1 13.5%
COc1cccc(-c2nn(C)c3sc(C(=O)NCc4ccc(C)cc4)cc23)c1 5.17%
CCOC(=O)c1[nH]c(C)c(C(=O)OCC(=O)NCc2ccc(OC)c(OC)c2)c1C 1.24%
Cn1ncc2c(NCc3ccccc3)nc(NCCCO)nc21 8.06%
CC(C)CC(NC(=O)OC(C)(C)C)c1cn([C@@H](Cc2cc3ccccc3[nH]2)C(=O)N2CCN(C(=O)OC(C)(C)C)CC2)nn1 (stereo partly specified) 9.06%
COC(=O)c1c(C)[nH]c(C(=O)OC(C)C(=O)N2CCOCC2)c1C (stereo unspecified) 13.4%
O=C(COC(=O)CC12CC3CC(CC(C3)C1)C2)Nc1ncc(Cl)cc1Cl 3.82%
COc1ccc(C(=O)OCC(=O)N2CCN(C(=O)c3ccco3)CC2)cc1OC 0.19%
COc1ccc2c(c1)C(c1ccc(C)o1)=NNC(c1ccccc1)=N2 2.46%
CCC1=NN(C(=O)Cc2ccccc2)C(O)(c2ccncc2)C1 (stereo unspecified) 5.64%
CCN(Cc1ccccc1)c1ccc(/C=N/NC(=O)c2cccc(S(=O)(=O)N3CCOCC3)c2)cc1 9.77%
CCN(CC)c1ccc(/C=N/N2CCN(Cc3ccc(C)cc3)CC2)c(O)c1 15.3%
CCN(CC)c1ccc(/C=N/N2CCN(Cc3ccccc3)CC2)c(O)c1 25.7%
CCN(CC)c1ccc(/C=N/N2CCN(c3ccccc3OC)CC2)cc1 13%
Cc1c(N(CC(=O)O)S(=O)(=O)c2ccccc2)c(=O)n(-c2ccccc2)n1C 11.2%
O=C(c1ccc(NS(=O)(=O)c2cccc3cccnc23)cc1)N1CCCCC1 -16.1%
CCOc1ccc(NC(=O)CN(C)C(=O)c2ccc(C)c(S(=O)(=O)N3CCCCC3)c2)cc1OCC 6.08%
O=[N+]([O-])c1ccc2[nH]c(O)c(N=NC(=S)NCC3CCCO3)c2c1 (stereo unspecified) 9.66%
COc1cccc(NC(=O)C(=O)NCC2CCCN2S(=O)(=O)c2ccccc2)c1 (stereo unspecified) 3.83%
CCc1ccccc1-n1nnnc1-c1cnccc1C(F)(F)F 4.03%
O=S(=O)(Cc1c(F)cccc1Cl)c1ncn[nH]1 5.34%
CN(C)c1ccc(CNn2cnnc2SCC(=O)NC(C)(C)C)cc1 14.5%
Cc1[nH]n(-c2cccc(Cl)c2)c(=O)c1-c1ccccc1 30.6%
Cc1[nH]n(-c2ccccc2)c(=O)c1-c1ccc(Cl)cc1 8.45%
COc1ccc([N+](=O)[O-])cc1N(CC(=O)N1CCN(Cc2ccccc2)CC1)S(C)(=O)=O 6.86%
COc1ccc(OC)c(NC(=O)COC(=O)CCCN2C(=O)c3ccccc3C2=O)c1 3.2%
C[C@@H]1COC(=O)CCC/C=C\C[C@@H](CC(=O)N(CCO)Cc2ccccc2)C(=O)N1 4.52%
COc1ccc(-c2cc3ccccc3n2CC(O)CN2CCC(C)CC2)cc1 (stereo unspecified) 9.85%
COc1ccc(-c2cc3ccccc3n2CC(O)CN2CCOCC2)cc1 (stereo unspecified) 4.64%
COc1ccc(C(=O)N/C(=C\c2ccc(-c3cccc([N+](=O)[O-])c3)o2)C(=O)NCCCN2CCOCC2)cc1 -23.2%
Cc1cccc(C)c1NC(=O)Cn1nnc(-c2ccc(N3CCOCC3)cc2)n1 3.65%
Cc1nc(N2CCN(c3ccccc3F)CC2)[nH]c(=O)c1C 6.5%
Cc1c(C(=O)N(Cc2ccncc2)CC2CCCO2)oc2c(F)cccc12 (stereo unspecified) 5.69%
COc1cc(/C=N/NC(=O)c2ccncc2)ccc1OC(=O)c1cc(OC)c(OC)c(OC)c1 16.1%
COc1cc(/C=N/n2cnnc2)ccc1OC(=O)c1ccco1 16.6%
COc1cc(C=O)ccc1OC(=O)c1cccnc1 7.23%
COc1cc(C=O)ccc1OC(=O)c1ccncc1 14.9%
